Data published in PubChem BioAssay (Tox21).
Unmarked numbers belong to inactive results. Calls of active or inactive are those of the source. Calls come from the whole dose curve; as a rule, active = well fitted curve in the direction sought with a large enough effect in the repeat runs; inconclusive = weak or mixed curves; inactive = flat fitted curve, though single readings scatter.

Experiment: qHTS assay to test for compound auto fluorescence at 590 nm (red) in HepG2 cell free culture (AID 720684)
Settings: cell-free medium autofluorescence, red 540/590 nm; series mostly up to 91.3 µM
Excerpt: U.S. Tox21 Program National Center for Advancing Translational Sciences [NCATS] NIH Chemical Genomics Center [NCGC] U.S. Environmental Protection Agency [EPA] National Institutes of Environmental Health Sciences [NIEHS] National Toxicology Program [NTP] U.S. Food and Drug Administration [FDA] Tox21 Assay Overview: Compound auto fluorescence often interferes with screening of the compound library against various biological targets and signaling pathways. Some of these compounds may have fluorophoric properties. Such properties may interfere with the assay outputs resulting in false positives and/or negatives. To decrease such complications and ensure the compound activities are relevant in terms of biological response, the Tox21 10K compound library was screened for auto fluorescence. From the fluorophores used as reporter signals in our screening assays, the auto fluorescence equivalencies of compounds against three fluorophores have been evaluated: Triamterene, Fluorescein and Rose Bengal sodium for blue, green and red fluorescence, respectively. The fluorescence intensities were measured using Excitation/Emission wavelengths at 405/460nm, 485/535nm and 540/590nm for blue, green and red labels, respectively. This assay includes the red fluorescence data.
Tox21 Assay Protocol Summary: 5 uL of culture medium (MEM containing 10% FBS) per well was dispensed into black wall/clear bottom 1536-well plates using a Multidrop Combi Dispenser (ThermoFisher Scientific, Waltham, MA). After 23 nL compound or DMSO vehicle was transferred into assay plate by a pintool work station (Kalypsys, San Diego, CA), fluorescence intensities in the assay plates were measured by an Envision (PerkinElmer, Shelton, CT) plate reader using three labels for measuring blue, green and red fluorescence at […] 460, 535 and 590nm respectively.
% is set by controls: 0 for no effect and ±100 for the full control effect.

Structure (SMILES)	outcome	fluorescence, % of Rose Bengal
CCN(CC)CCOc1ccc2c(c1)C(=O)c1cc(OCCN(CC)CC)ccc1-2	inactive	–
CC(C)CCCCCCOC(=O)c1ccc(C(=O)OCCCCCCC(C)C)c(C(=O)OCCCCCCC(C)C)c1	inactive	–
CC(C)c1ccccc1C(C)C	inactive	–
CN1CCC(=C2c3ccccc3C=Cc3ccccc32)CC1	inactive	–
CC(C)c1ccc2c(C(C)C)cc(C(C)C)c(S(=O)(=O)O)c2c1	inactive	–
CN(C)CCCOc1nn(Cc2ccccc2)c2ccccc12	–	-0.0465% [at 18.6 µM]
CC(=O)SCc1ccco1	inactive	–
CC1=CC(=O)/C(=C(/C)O)C(=O)O1	inactive	–
CCOc1ccc(NC(=O)CC(C)=O)cc1	inactive	–
Oc1ccc(Sc2ccc(O)cc2)cc1	inactive	–
O=C1c2cccc(O)c2C(=O)c2c(O)cc(CO)cc21	inactive	–
CC(=O)N(O)CCCCCNC(=O)CCC(=O)N(O)CCCCCNC(=O)CCC(=O)N(O)CCCCCN	–	-0.352% [at 18.6 µM]
CC(C)NCC(O)c1cc(O)cc(O)c1 (stereo not given)	inactive	–
CC/C(=C\C(=N/O)C(N)=O)C(C)[N+](=O)[O-] (stereo not given)	inactive	–
Cc1cccc(C(C)(C)C)c1O	inactive	–
Oc1ccc(O)c2c(O)cccc12	inactive	–
CCN(CC)CCOC(=O)C1(c2ccccc2)CCCC1	inactive	–
CCCCCCCCCC=O	inactive	–
C=CCCCCCC	inactive	–
O=C(O)C(c1ccc(Cl)cc1)c1ccc(Cl)cc1	inactive	–

Structure (SMILES)	outcome	fluorescence, % of Rose Bengal
CC(=O)NCCCS(=O)(=O)O	inactive	–
CCOc1nc2cccc(C(=O)O)c2n1Cc1ccc(-c2ccccc2-c2nn[nH]n2)cc1	inactive	–
Nc1nc(N)c(-c2ccccc2)s1	inactive	–
CC(C)(C)c1ccc(OCC2CO2)cc1 (stereo not given)	inactive	–
O=S1(=O)c2cccc3cccc(c23)N1CCCN1CCN(c2ccc(F)cc2)CC1	inactive	–
CN(C)C/C=C(/c1ccc(Br)cc1)c1cccnc1	inactive	–
CCCCCCCCCCCCCCCC(=O)OC/C=C(C)/C=C/C=C(C)/C=C/C1=C(C)CCCC1(C)C	inactive	–
CCCCCCCCCCCCCCC1CO1 (stereo not given)	inactive	–
CCN(CC)CCNC(C(=O)OCCC(C)C)c1ccccc1 (stereo not given)	inactive	–
CCCc1ccccc1	inactive	–
N#Cc1c(F)cccc1F	inactive	–
CCOC(=S)SSC(=S)OCC	inactive	–
c1ccc(OCc2ccc(CCCN3CCOCC3)cc2)cc1	inactive	–
OC(CCN1CCCCC1)(c1ccccc1)C1CCCCC1 (stereo not given)	inactive	–
CN1CCN(C2=Nc3ccccc3Sc3ccc(Cl)cc32)CC1	inactive	–
CC(=O)/C=C/C1C(C)=CCCC1(C)C (stereo not given)	inactive	–
c1ccc(CNCc2ccccc2)cc1	inactive	–
C1=Cc2ccccc2C1	inactive	–
C=CC(=O)OCC(C)OCC(C)OCC(C)OC(=O)C=C (stereo not given)	inactive	–
O=C(c1ccccc1)c1ccc2n1CCC2C(=O)O (stereo not given)	inactive	–
